Sampled rows, rich in hits. Any-hit rate of the full collection: about 11%.
IL1B secr inh: inhibitors of inflammasome signaling (IL-1 beta secretion) | AID 743279 | THP-1 LPS/ATP IL-1B secretion, AlphaLISA, 16 h; active compounds read low | activity change, % at 57.5 µM | 360,000 tested, 4.7% active; in the data active means activity change below about -50%; inconclusive means mostly about -30% to -49%; further: on the % scale 0 is the no-effect control and ±100 the full control effect
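THP-1 cells pretreated 1 hr with compounds (up to 57.5 uM final), then stimulated with LPS (250 ng/mL final) plus ATP (1.25 mM final); secreted IL-1B measured by AlphaLISA after 16 hr, decreased signal indicating inhibition.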
VP16 counter: Gal4-VP16 reporter inhibition counter-screen | Drosophila S2 Gal4-VP16 UAS-luciferase, luminescence, 20 h | Potency, µM (titrated, usually from 53.6 µM), inactives show top-dose activity, negative = inhibition, actives largely listed as inhibitors | 310,000 tested, 3.5% active | AID 2546;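 further: Gal4-VP16 expression switched on by copper sulfate through the metallothionein promoter; potency means the concentration at half of the fitted maximal effect; on the % scale 0 is the no-effect control and ±100 the full control effect; nearly all actives have a fitted effect of over 50% in size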
MCF10A rerep: inducers of DNA re-replication in MCF 10A breast cells. Potency, µM (series often up to 46.1 µM), inactives show at the highest dose activity, positive = re-replication, actives largely listed as activators. 350,000 tested, 2.9% active. MCF 10A DNA re-replication, Hoechst nuclear intensity, 48 h; further: potency means the concentration at half of the fitted maximal effect; % of control where 0% means no effect; nearly all actives have a fitted effect of over 50% in size
SW480 rerep: DNA re-replication induction in SW480 cells; SW480 DNA re-replication, Hoechst DNA content imaging, 48 h; Potency, µM (series often up to 46.1 µM), for inactives: at the top dose re-replication activation, actives largely listed as activators; 340,000 tested, 1.8% active; AID 624297; further: potency means the concentration at half of the fitted maximal effect; % of control where 0% means no effect; nearly all actives have a fitted effect of over 55% in size
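Readout is total intensity of Hoechst-stained nuclei, excited at 405 nm and collected at 500-530 nm. Compound treatment lasted 48 hr at 37 C in 5% CO2 before staining.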
RORgamma inh: blocks mouse ROR gamma transcriptional activity. Potency, µM (series often up to 53.6 µM), without a hit: top-dose activity change, negative = inhibition, usual class: inhibitors. P51450. AID 2551. Drosophila S2 Gal4-RORgamma UAS-luciferase reporter, 20 h. 310,000 tested, 5.4% active; further: potency means the concentration at half of the fitted maximal effect; on the % scale 0 is the no-effect control and ±100 the full control effect; nearly all actives have a fitted effect of over 60% in size
Target sequence (P51450 whole entry, looked up, the tested form may be a part): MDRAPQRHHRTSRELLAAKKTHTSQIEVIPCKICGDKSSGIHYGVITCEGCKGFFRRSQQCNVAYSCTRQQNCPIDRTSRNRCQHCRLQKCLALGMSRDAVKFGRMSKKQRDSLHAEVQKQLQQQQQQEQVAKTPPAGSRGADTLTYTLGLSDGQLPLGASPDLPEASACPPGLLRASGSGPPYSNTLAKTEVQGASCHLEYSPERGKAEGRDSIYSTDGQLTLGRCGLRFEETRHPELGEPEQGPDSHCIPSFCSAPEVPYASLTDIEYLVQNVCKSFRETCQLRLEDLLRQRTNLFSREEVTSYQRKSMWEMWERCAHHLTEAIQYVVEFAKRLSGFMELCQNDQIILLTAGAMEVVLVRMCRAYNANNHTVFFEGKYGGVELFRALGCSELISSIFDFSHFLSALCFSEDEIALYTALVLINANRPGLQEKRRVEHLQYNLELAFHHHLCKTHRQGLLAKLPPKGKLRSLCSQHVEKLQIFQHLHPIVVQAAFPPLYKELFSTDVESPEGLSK
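A Gal4/UAS one-hybrid system in insect cells: metallothionein-promoter Gal4–ROR gamma fusion plus Photinus luciferase reporter. Copper sulfate 700 uM final, 20 hr ambient incubation, luminescent detection after 10 min with reagent.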
* hit, by the source's call; i = inactive; ? = inconclusive; nt = no result shown; [ ] = remark or other dose. Unless noted, the call rests on the fitted dose curve; in most records, active means well fitted curve in the direction sought with a large enough effect; inconclusive means small, poorly fitted or top-dose-only effect, or another doubt; inactive means no such curve, though single readings can be large; an effect the other way counts as inactive or inconclusive.

SMILES	IL1B secr inh	VP16 counter	MCF10A rerep	SW480 rerep	RORgamma inh
c1cncc(-c2nc(N3CCOCC3)c3c4c(sc3n2)CCC4)c1	0	-12%	13%	0%	1%
C#CC[N+](C)(C)CCCCCCCCC	-68*	-2%	9.2µM*	?	27%
CC(=O)Nc1c(I)c(C(=O)N[C@H]2[C@@H](O)[C@H](O)[C@H](CO)O[C@@H]2O)c(I)c(N(C)C(C)=O)c1I	nt	8%[17 µM]	-2%[20.6 µM]	-3%[20.6 µM]	13%[2.98 µM]
CCCCn1c(N)c(N(CCOC)C(=O)CN(C)CC(=O)Nc2ccc(Cl)c(Cl)c2)c(=O)[nH]c1=O	?	nt	3%	-27%	nt
O=C(NNC(=O)c1ccccc1Br)c1cnccn1	16	nt	-2%	-9%	nt
COC(=O)C1=NN(C(=O)c2ccccc2)C(C)(O)C1 (stereo unspecified)	1	-6%	-1%	2%	-17%
CC[C@H](C)[C@H](NC(=O)[C@H](Cc1ccc(O)cc1)NC(=O)[C@H](Cc1cnc[nH]1)NC(=O)[C@H](CCCNC(=N)N)NC(=O)[C@H](CC(C)C)NC(=O)[C@H](C)NC(=O)[C@H](CO)NC(=O)[C@H](Cc1ccc(O)cc1)NC(=O)[C@H](Cc1ccc(O)cc1)NC(=O)[C@H](CCCNC(=N)N)NC(=O)[C@H](C)NC(=O)[C@H](CC(C)C)NC(=O)[C@H](CC(=O)O)NC(=O)[C@H](CCC(=O)O)NC(=O)[C@H](C)NC(=O)[C@@H]1CCCN1C(=O)[C@H](C)NC(=O)[C@H](CC(=O)O)NC(=O)[C@H](CCC(=O)O)NC(=O)CNC(=O)[C@@H]1CCCN1C(=O)[C@H](CC(N)=O)NC(=O)[C@H](CC(=O)O)NC(=O)[C@@H]1CCCN1C(=O)[C@H](CCCCN)NC(=O)[C@H](CO)NC(=O)[C@@H]1CCCN1C(=O)[C@@H](N)Cc1ccc(O)cc1)C(=O)N[C@@H](CC(N)=O)C(=O)N[C@@H](CC(C)C)C(=O)N[C@H](C(=O)N[C@H](C(=O)N[C@@H](CCCNC(=N)N)C(=O)N[C@@H](CCC(N)=O)C(=O)N[C@@H](CCCNC(=N)N)C(=O)N[C@@H](Cc1ccc(O)cc1)C(N)=O)[C@@H](C)O)[C@@H](C)CC	nt	-4%	nt	nt	10%
Cc1noc(C)c1-c1ccc2ncnc(NC3CCCc4ccccc43)c2c1 (stereo unspecified)	nt	-4%	nt	nt	28µM*
Cc1cccc(C)c1NC(=O)/C(=C/c1ccco1)c1ccccc1	-16	13µM*	-4%	3%	?
CC(C)CCN1CCC(n2nccc2NC(=O)c2ccc3c(c2)OCO3)CC1	-67*	-4%	4%	1%	-5%
Cc1ccc(SCCC(=O)Nc2ccc(Br)c(C)c2)cc1	-108*	-11%	?	-29%	39%
CCOC(=O)N1CCC(NC(=O)CSCc2nc(-c3ccc(OCC)cc3)oc2C)CC1	-29	-4%	14%	0%	4%
COc1cc(OC)c2c(c1C(CCN1CCN(c3ccccc3)CC1)c1ccc(N(C)C)cc1)OC(=O)CC2c1ccc(N(C)C)cc1 (stereo unspecified)	nt	-6%	nt	nt	7%
Fc1cccc2sc(Nc3nc4c(F)cccc4s3)nc12	17	?	11%	-1%	4.5µM*
CCCNC(=O)c1nnsc1S(=O)(=O)c1ccc(Cl)cc1	-106*	3.2µM*	2.3µM*	7.3µM*	1.1µM*
O=C(Nc1ccc(N2CCN(C(=O)c3cccs3)CC2)cc1)c1cccc(F)c1	-89*	5%	?	?	?
Cc1ccc(C)c(NC(=O)NNC(=O)c2cc3ccccc3cc2O)c1	i	-7%	15µM*	-25%	-15%
CCN1CCN(C(=O)/C=C/c2c(F)cccc2Cl)CC1	-5	3%	7%	-5%	-3%
CC1=CC(C)(C)NC(=S)N1c1ccc([N+](=O)[O-])cc1	-2	nt	-25%	-10%	nt
O=C(O)Cc1ccc(Nc2cnn(C34CC5CC(CC(CC(=O)O)(C5)C3)C4)c(=O)c2Cl)cc1	3	2%	3%	-2%	21%
Cc1ccc(S(=O)(=O)c2nc(S(C)(=O)=O)sc2N2CCCCC2C)cc1 (stereo unspecified)	-83*	4%	?	?	11%
Cc1ccc(C(=O)Nc2cccc(S(=O)(=O)N3CCCCC3)c2)cc1S(=O)(=O)N1CCOCC1	-10	nt	7%	-1%	nt
CCOc1ncccc1C(=O)Nc1cc(S(=O)(=O)N(CC)CC)ccc1N1CCOCC1	10	nt	-6%	4%	nt
CC(=O)NCCNC(=O)c1ccc(Sc2ccccc2)c([N+](=O)[O-])c1	26	-1%[10 µM]	?	2%	?
CCCCCCCC(=O)N/N=C(/C)c1c(O)cc(C)oc1=O	2	22µM*	11%	?	8.9µM*
SMILES	IL1B secr inh	VP16 counter	MCF10A rerep	SW480 rerep	RORgamma inh
CCCn1c(=N)n(CC(=O)O)c2ccccc21	0	nt	-4%	-4%	nt
CC(C)(C)C(=O)NC(=S)Nc1ccc(Cl)c(C(=O)O)c1	22	6%	4%	-1%	?
CC(C)(C(=O)N1CCC1(C)C(=O)NS(=O)(=O)c1ccc(C#N)cc1)c1ccccc1 (stereo unspecified)	11	nt	nt	nt	nt
COc1ccc(Cl)cc1NC(=O)CN(C)C(=O)CCSc1ccc(C)cc1	17	nt	-3%	-6%	nt
CC(=O)Nc1cc(-c2cccc(N)c2)cn2c(-c3ccccc3)cnc12	-4	nt	nt	nt	nt
C=CCn1c(C)cc(C2=NNC(=Nc3ccc(C)cc3)SC2)c1C	-4	4%	8%	-4%	39%
COc1cc(C2CC(c3cccs3)=NN2C(=O)CCl)ccc1OC(F)F (stereo unspecified)	-103*	16µM*	16µM*	25%	?
Cc1ccc(NC(=O)CSc2nnc3ccc(-c4ccncc4)nn23)cc1	-5	nt	3%	3%	nt
Cc1ccc(-c2n[nH]c(=S)n2/N=C/c2ccc(C)s2)cc1	-7	7.1µM*	?	-8%	3.2µM*
CCOc1ccccc1NC(=O)c1cnccn1	-59*	23%	7%	-9%	?
CCCCc1ccc(-c2csc(/C(C#N)=C\c3ccc(C)o3)n2)cc1	-50*	1%	?	2%	2%
CC(C)COC(=O)N(C)C[C@@H]1OCc2cnnn2CCCC(=O)N([C@H](C)CO)C[C@H]1C	0	nt	nt	nt	nt
COc1ccc(N2CCN(CNC(=O)c3ccccc3)CC2)cc1	-12	-1%	0.92µM*	-1%	22%
O=C1c2ccccc2C(=O)N1Cc1cnc(N2CCN(c3ccccc3)CC2)s1	11	1%	?	18µM*	-1%
Cc1ccc(-n2nnc3c(SCC(=O)NCC4CCCO4)ncnc32)cc1 (stereo unspecified)	-56*	?	?	4%	-34%
O=C(OCC(=O)N1CCCC1)c1ccccc1C(=O)c1ccccc1	-9	nt	0%	-11%	nt
CNc1ccccc1C(=O)OCC(=O)N(CCOC)c1c(N)n(CC(C)C)c(=O)[nH]c1=O	15	nt	0%	-3%	nt
C=CCNc1nc2ccccc2c(=O)[nH]1	31	25%	-17%	-13%	18%
CCn1ccnc1CN1CCc2c([nH]c3ccccc23)C1CC(C)C (stereo unspecified)	-4	7.9µM*	11%	-1%	3.2µM*
COc1ccc(-c2cc(C(=O)OCC(=O)N(C)C3CCS(=O)(=O)C3)c3ccccc3n2)cc1OC (stereo unspecified)	-62*	-13%	?	12%	32%
C#CCCCO/N=C1/C[C@@H](O)[C@@H](O)[C@@H]2[C@@H]3C(=O)N(Cc4ccccc4)C(=O)[C@H]3CC[C@@H]12	nt	-3%[10 µM]	nt	nt	-9%[10 µM]
Cc1nn(-c2ccccc2)c(Cl)c1C(=O)N(C)CC(=O)Nc1cccc(F)c1	-16	nt	-4%	-97%	nt
O=C(OC1CC2CC1[C@H]1CCCCN1C2=O)N1CCN(C(=O)c2ccccc2)CC1 (stereo partly specified)	18	nt	nt	nt	nt
COc1ccc(OCC(=O)Nn2c(-c3ccc(C)cc3)nc3ccccc3c2=O)cc1	14	6.3µM*	20%	?	-37%

Screening data deposited in PubChem by National Center for Advancing Translational Sciences (NCATS).
